A number with no mark means an inactive call. Results filed as inconclusive are left out. Entries that show only a call come without a potency. The source made the active and inactive calls. Unless noted, the call rests on the fitted dose curve; in most records, active means well fitted curve in the direction sought with a large enough effect in the repeat runs; inconclusive means weak or mixed curves; inactive means no such curve, though single readings can be large; an effect the other way counts as inactive or inconclusive.
Assays:
[1] = molecular target: Nuclear receptor subfamily 1 group I member 3 (Homo sapiens) (UniProt Q14994); assay: qHTS assay to identify small molecule agonists of the constitutive androstane receptor (CAR) signaling pathway (AID 1224839);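 further: HepG2 cells stably carrying human CAR and a CYP2B6 luciferase reporter; nearly all actives have a fitted effect of over 15% in size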
Outline: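 Compounds tested at 15 concentrations on HepG2 cells stably harbouring hCAR and CYP2B6-2.2kb reporter constructs, co-treated with PK11195 (0.75 uM final), 24 h at 37 C; luminescent reporter signal quantified.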

[2] = qHTS assay to identify small molecule agonists of the hypoxia (HIF-1) signaling pathway - cell viability counter screen (AID 1224844; calls by dose curve; further: nearly all actives have a fitted effect of over 50% in size; further: potency means the concentration at half of the fitted maximal effect)
Outline: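 ME-180 HRE-bla cells, 2,000/well, 0.5% dialyzed FBS; 5 hr settle, 17 hr compound at 37C/5% CO2; CCF4-AM reporter read first, then CellTiter-Glo luminescence after 30 min RT.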

[3] = qHTS assay to identify small molecule agonists of H2AX - cell viability counter screen (AID 1224847; calls by dose curve; further: nearly all actives have a fitted effect of over 30% in size; further: potency means the concentration at half of the fitted maximal effect)
Outline: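 Compounds tested at 15 concentrations were incubated 3 hr at 37C with wild-type CHO-K1 cells; cellular ATP-based luminescence (CellTiter-Glo) indicated viability.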

[4] = A CellTox Green Cytotoxicity Assay to monitor cytotoxicity in HEK293 cells - 0 hour (AID 1224869); further: nearly all actives have a fitted effect of over 50% in size
Outline: (§1)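 Nonlytic real-time cytotoxicity: HEK293 + CellTox Green reagent plated, 5 h preincubation, pintool compound addition (23 nL in DMSO), 37 C for 40 h, fluorescence measured at successive time points.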

[5] = A CellTox Green Cytotoxicity Assay to monitor cytotoxicity in HEK293 cells - 40 hour (AID 1224871); further: nearly all actives have a fitted effect of over 45% in size; further: potency means the concentration at half of the fitted maximal effect
Outline: as §1

[6] = qHTS RealTime-Glo MT Cell Viability Assay in HEK293 cells - 16 hour (AID 1224872); further: nearly all actives have a fitted effect of over 50% in size; further: potency means the concentration at half of the fitted maximal effect
Outline: (§2)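 HEK293 cells seeded with NanoLuc/prosubstrate reagent, rested 5 h at 37 C, then dosed and kept at 37 C up to 40 h. Nonlytic real-time luminescence from viable cells read at 0, 8, 16, 24, 32 and 40 h.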

[7] = qHTS RealTime-Glo MT Cell Viability Assay in HepG2 cells - 8 hour (AID 1224873); further: nearly all actives have a fitted effect of over 55% in size; further: potency means the concentration at half of the fitted maximal effect
Outline: (§3)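 HepG2 cells mixed with RealTime-Glo MT reagents (NanoLuc plus cell-permeant prosubstrate) were seeded at 600 cells/well, incubated 5 h at 37 C/5% CO2, then pinned with compounds in DMSO; nonlytic luminescence tracked viability during 40 h treatment.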

[8] = qHTS assay to identify small molecule antagonists of the estrogen related receptor signaling pathway with the pleiotropic PPARgamma coactivator (PGC) from Tox21 10K library - cell viability counter screen (AID 1224840; active means well fitted cell-killing curve with a large enough effect in the repeat runs, not every such curve was filed as active; further: nearly all actives have a fitted effect of over 40% in size)
Outline: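 PGC/ERR cells, 2,000/well; 6 h pre-incubation 37 C/5% CO2; cpd in DMSO via pin tool; 17.5 h 37 C; CellTiter-Fluor, 30 min; fluorescence.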

[9] = qHTS assay to identify small molecule antagonists of the estrogen related receptor signaling pathway with the pleiotropic PPARgamma coactivator (PGC) from Tox21 10K library (AID 1224841; call rule not given here; further: actives are mostly falling curves and most rising ones were filed inactive; nearly all actives have a fitted effect of over 50% in size)
Outline: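 PGC/ERR cell line, 2,000 cells/well; 6 h pre-incubation 37 C/5% CO2; compounds (DMSO) pinned in; 18 h, 37 C; One-Glo, 30 min RT; luminescence.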

[10] = qHTS assay to identify small molecule agonists of the estrogen related receptor signaling pathway with the pleiotropic PPARgamma coactivator (PGC) from Tox21 10K library (AID 1224842); further: nearly all actives have a fitted effect of over 15% in size
Outline: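 PGC/ERR reporter cells (NTP line) were seeded 2,000 per well, rested 6 h at 37 C/5% CO2, then pin-dosed with compounds in DMSO for 18 h at 37 C; luciferase read by One-Glo luminescence after 30 min at room temperature.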

[11] = molecular target: Thyrotropin receptor (Homo sapiens) (UniProt P16473); assay: qHTS assay to identify small molecule agonists of the thyroid stimulating hormone receptor (TSHR) signaling pathway (AID 1224843; calls by dose curve; further: nearly all actives have a fitted effect of over 45% in size)
Outline: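 TSHR-expressing HEK293 cells (800 per well) were exposed to compounds for 30 min at room temperature. cAMP was then detected by HTRF competition with cAMP-d2 and anti-cAMP cryptate, read after 1 h at room temperature. Fifteen concentrations, triplicate.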

[12] = qHTS assay to identify small molecule agonists of H2AX (AID 1224845; active means well fitted activation curve with a large enough effect in the signal ratio in the repeat runs, not every such curve was filed as active; the % refers to the signal ratio)
Outline: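 Wild-type CHO-K1 cells plated overnight, then exposed 3 hr at 37C to compounds at 15 concentrations (0.76% DMSO). Lysed, then HTRF anti-pH2AX(S139)-cryptate/anti-H2AX-d2 detection after 24 hr at room temperature; emissions 665 and 620 nm.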

[13] = qHTS assay to identify small molecule antagonists of the estrogen related receptor (ERR) signaling pathway from Tox21 library (AID 1224848); further: nearly all actives have a fitted effect of over 50% in size
Outline: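 Cells: ERR line, 2,000/well; 6 h preincubation 37 C/5% CO2. Cpd in DMSO via pin tool; 18 h, 37 C. ONE-Glo, 30 min RT, luminescence.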

[14] = qHTS assay to identify small molecule agonists of the estrogen related receptor (ERR) signaling pathway from Tox21 library (AID 1224849; calls by dose curve; further: nearly all actives have a fitted effect of over 15% in size); details: ERR reporter cell line, ONE-Glo luciferase, 18 h; at 92.4 µM (top of the series) unless noted
Outline: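 ERR cells, 6 h pre-incubation 37 C/5% CO2; cpd in DMSO pinned; 18 h 37 C; ONE-Glo added, 30 min RT; luminescence read. Agonist mode, qHTS.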

[15] = qHTS RealTime-Glo MT Cell Viability Assay in HEK293 cells - 32 hour (AID 1224868)
Outline: as §2

[16] = qHTS RealTime-Glo MT Cell Viability Assay in HepG2 cells - 40 hour (AID 1224870); further: nearly all actives have a fitted effect of over 50% in size
Outline: as §3

[17] = qHTS RealTime-Glo MT Cell Viability Assay in HEK293 cells - 40 hour (AID 1224874); details: RealTime-Glo luminescence; max response: stronger effect = lower value; further: nearly all actives have a fitted effect of over 50% in size
Outline: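 Cells were seeded together with NanoLuc luciferase and a prosubstrate that viable cells reduce to a luciferase substrate. After a 5 h incubation at 37 C/5% CO2, compounds were added and luminescence was measured repeatedly during 40 h of treatment.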

[18] = molecular target: Nuclear receptor subfamily 1 group I member 3 (Homo sapiens) (UniProt Q14994); assay: qHTS assay to identify small molecule antagonists of the constitutive androstane receptor (CAR) signaling pathway (AID 1224838);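 further: HepG2 cells stably expressing hCAR with CYP2B6 luciferase reporter stimulated by CITCO; nearly all actives have a fitted effect of over 40% in size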
Outline: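 HepG2-CYP2B6-hCAR cells; 4 h pre-incubation; cpd (15 conc) + CITCO 50 nM final; 24 h, 37 C/5% CO2; ONE-Glo, luminescence.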

[19] = qHTS assay to identify small molecule agonists of the hypoxia (HIF-1) signaling pathway (AID 1224846; active means well fitted activation curve with a large enough effect in the signal ratio in the repeat runs, not every such curve was filed as active; the % refers to the signal ratio)
Outline: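 Cell line: CellSensor HRE-bla ME-180; 2,000 cells/well; 0.5% dialyzed FBS; 5 h preincubation; DMSO compound pin transfer; 17 h, 37C, 5% CO2; CCF4-AM added; bla FRET signal scored for activation.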

[20] = qHTS RealTime-Glo MT Cell Viability Assay in HepG2 cells - 24 hour (AID 1224867); further: nearly all actives have a fitted effect of over 50% in size
Outline: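 HepG2 cells (600/well) were dispensed with RealTime-Glo reagents, incubated 5 h at 37 °C, then treated with compounds in DMSO for up to 40 h. Nonlytic NanoLuc luminescence reflecting viable cells was read at each stated time point.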

Chain of Nuclear receptor subfamily 1 group I member 3 (Homo sapiens) (Q14994 whole entry, looked up): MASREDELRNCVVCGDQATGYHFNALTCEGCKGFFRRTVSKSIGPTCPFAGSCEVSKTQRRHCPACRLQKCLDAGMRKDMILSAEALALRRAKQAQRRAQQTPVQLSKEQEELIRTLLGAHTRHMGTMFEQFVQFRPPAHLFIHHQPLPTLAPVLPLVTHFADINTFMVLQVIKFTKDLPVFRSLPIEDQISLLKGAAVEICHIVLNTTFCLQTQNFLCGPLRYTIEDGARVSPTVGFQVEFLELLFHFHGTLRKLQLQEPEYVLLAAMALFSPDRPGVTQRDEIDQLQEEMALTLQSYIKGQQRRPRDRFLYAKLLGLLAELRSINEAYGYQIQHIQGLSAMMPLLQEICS
Chain of Thyrotropin receptor (Homo sapiens) (P16473 whole entry, looked up): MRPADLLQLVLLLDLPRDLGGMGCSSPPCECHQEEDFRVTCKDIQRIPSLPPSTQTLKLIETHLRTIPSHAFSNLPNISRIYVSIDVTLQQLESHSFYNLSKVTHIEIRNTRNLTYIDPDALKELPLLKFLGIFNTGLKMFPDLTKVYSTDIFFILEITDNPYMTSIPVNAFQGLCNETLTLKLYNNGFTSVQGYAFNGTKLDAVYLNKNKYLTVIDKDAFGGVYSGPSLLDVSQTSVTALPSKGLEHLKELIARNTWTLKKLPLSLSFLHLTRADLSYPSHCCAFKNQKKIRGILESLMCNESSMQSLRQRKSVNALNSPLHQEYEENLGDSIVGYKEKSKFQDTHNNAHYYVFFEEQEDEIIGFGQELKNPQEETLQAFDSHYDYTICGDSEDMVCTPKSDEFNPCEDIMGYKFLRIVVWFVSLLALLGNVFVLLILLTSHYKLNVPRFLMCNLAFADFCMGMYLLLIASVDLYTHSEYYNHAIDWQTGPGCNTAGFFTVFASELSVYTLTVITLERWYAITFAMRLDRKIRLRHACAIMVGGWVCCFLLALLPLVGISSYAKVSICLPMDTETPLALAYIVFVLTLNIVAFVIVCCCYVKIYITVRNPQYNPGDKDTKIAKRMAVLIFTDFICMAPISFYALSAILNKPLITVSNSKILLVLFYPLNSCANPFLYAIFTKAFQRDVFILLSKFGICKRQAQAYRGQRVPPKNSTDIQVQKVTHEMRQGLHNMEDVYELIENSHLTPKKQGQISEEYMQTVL

SMILES	Potency [1]	Potency [2]	Potency [3]	Potency [4]	Potency [5]	Potency [6]	Potency [7]	Potency [8]	Potency [9]	Potency [10]	Potency [11]	Potency [12]	Potency [13]	activity change, positive = activation [14] [%]	Potency [15]	Potency [16]	max response [17] [%]	Potency [18]	Potency [19]	Potency [20]
NCc1cccc(C2CCN(C(=O)c3ccc(C#Cc4ccccc4F)o3)CC2)c1	inactive	54.9 µM (active)	56.6 µM (active)	inactive	54.9 µM (active)	49 µM (active)	49 µM (active)													
Cc1c[nH]c(=O)[nH]c1=O		inactive	inactive	inactive	inactive	inactive	inactive	inactive	inactive	inactive	inactive	inactive	inactive	0.0206	inactive	inactive	10.6			
Nc1cc([N+](=O)[O-])cc(Cl)c1O	inactive	inactive	inactive	inactive		inactive									inactive	inactive	-6.05	inactive	inactive	
Oc1ccc2c(c1)CCC2		inactive	inactive	inactive	inactive	inactive	inactive	inactive	inactive	inactive		inactive	inactive	7.55	inactive	inactive	-3.07	inactive	inactive	
Brc1cc(Br)cc(Br)c1	inactive	inactive	inactive	inactive		inactive			inactive	inactive	inactive		inactive		inactive	inactive	0.239			inactive
C1CCSC1		inactive	inactive	inactive	inactive		inactive	inactive		inactive	inactive	inactive	inactive	0.687		inactive				inactive
Cc1ccc2n[nH]nc2c1		inactive	inactive	inactive	inactive	inactive	inactive		inactive	inactive	inactive	inactive	inactive	4.26	inactive	inactive	-0.793			inactive
